Screening results as filed in PubChem.
Mtb hypoxia rep: inhibitors of hypoxia-regulated fluorescent reporter in Mycobacterium tuberculosis. actives 0.1% (n = 300,000). M. tuberculosis hypoxia-regulated fluorescent reporter, fluorescence. fluorescence inhibition, % (no concentration beside the values); in the data active means fluorescence inhibition mostly above about 23%, no sharp cut-off; inactive means mostly below about 17%
ugtP null kill: compounds lethal to S. aureus RN4220 ugtP deletion mutant; OD600 growth, 16 h; actives 0.54% (n = 330,000); growth inhibition, % (no concentration beside the values); in the data active means growth inhibition above about 68%;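 further: plate controls were untreated wells for no effect and antibiotic for full effect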
Mtb BioA inh: blocks M. tuberculosis BioA enzyme activity; purified M. tuberculosis BioA enzyme, plate reader; inhibition, % at 9.99 µM; actives 0.096% (n = 360,000); AID 602481; in the data active means inhibition above about 40%
RN4220 kill: kills Staphylococcus aureus RN4220; S. aureus RN4220 growth, OD600, 16 h; inhibition, % (test concentration not listed); actives 0.33% (n = 330,000); AID 1259311; in the data active means inhibition above about 85%;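 further: plate controls were untreated cells for no effect and reference antibiotic for full effect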
Yp Topo-I inh: Y. pestis Topo-I inhibition via cleavage products. actives 0.064% (n = 360,000). activity, % at 10 µM. Y. pestis Topo-I cleavage product accumulation, plate reader; in the data active means activity above about 50%, passing the limit was not always enough
TcdB GH inh: TcdB glycohydrolase inhibition; P18177; TcdB glycohydrolase enzymatic assay, plate reader; inhibition, % at 9.99 µM; actives 0.24% (n = 350,000); AID 652162; in the data active means inhibition above about 10%
* marks the source's active call; other numbers are inactive results; · = not tested or not shown. A selection: hits, their analogues and other compounds. The true share with any hit is near 0.75%.

SMILES	Mtb hypoxia rep	ugtP null kill	Mtb BioA inh	RN4220 kill	Yp Topo-I inh	TcdB GH inh
Cc1c(-n2c(O)c(C3=c4ccccc4=NC3=O)sc2=S)c(=O)n(-c2ccccc2)n1C	5.6	-0.4	·	2.6	0.8	17.9*
CCN1CCN(CC(=O)c2c(C)n(Cc3ccccc3)c3ccc(OC)cc23)CC1	3.2	-8.2	26.0	-1.1	1.8	·
Cc1cccc(C(=O)N(Cc2nc3ccccc3c(=O)[nH]2)C2CCCC2)c1	10.5	-1.5	·	5.8	23.3	0.3
Nc1ccc(-c2cc(-c3ccc(N)cc3)nc(-c3ccccc3)n2)cc1	-2.8	-16.0	-4.5	3.0	-12.4	0.6
CC(C)Sc1nc2c(c(=O)n(C)c(=O)n2C)n1Cc1ccc(Cl)cc1	37.8*	-0.5	1.7	-13.1	6.0	·
Cc1ccc(C(=O)NC(=O)OCCn2c(C)cnc2[N+](=O)[O-])cc1	-11.7	-4.8	·	6.6	6.7	14.5*
O=[N+]([O-])c1ccc(NN=Cc2cccc(O)c2)nc1	16.5	-13.8	0.0	6.1	-10.3	-0.2
OCCC1CC(O)C(O)[C@]2(OCc3ccccc32)O1 (some centres undefined)	6.4	5.9	·	4.2	·	·
CCOc1ccc(C(=O)NC(=S)Nc2ccc(N3CCCCC3)cc2)cc1[N+](=O)[O-]	17.1	30.9	·	0.6	-16.1	-9.5
NC(=O)CCCn1c(C(=O)c2ccc(Cl)cc2)c2ccc([N+](=O)[O-])cc2[n+]1[O-]	40.1*	62.5	0.1	50.3	20.3	0.7
O=C(C1=C(c2ccccc2)C(=O)c2ccccc2C1=O)c1ccccc1	6.8	96.2*	·	96.7*	0.6	0.6
Oc1cc(-c2ccncc2)cc2cccnc12	7.1	95.1*	0.6	100.5*	6.5	-4.5
CC(C)(C)OC(=O)NCCCCCc1nnc(SCc2cccc(F)c2)o1	1.9	5.1	·	5.0	23.3	0.8
Fc1ccc(C=NNc2nc(-c3cccnc3)nc3ccccc23)cc1	2.0	-13.2	·	-0.3	·	·
ON=C1c2ccccc2-c2ccc(O)cc21	·	·	·	·	-1.5	15.3*
CN(CC(=O)Nc1ccc(Cl)c(C(F)(F)F)c1)C(=O)CCN1C(=O)C2CCCCC2C1=O (centres undefined)	2.9	93.6*	2.9	67.0	3.0	1.8
Cc1cc(O)cc(OC2OC(CO)C(O)C(O)C2O)c1 (centres undefined)	6.3	3.2	·	8.2	·	·
CC1CCN(C(=O)C2CCN(c3ncnc4c3nc3n4CCCCC3)CC2)CC1	28.4*	7.3	-0.8	1.3	24.8	1.6
N#Cc1ccc(C(=O)Nc2nnc(-c3cccs3)o2)cc1	-8.2	33.2	-1.7	51.3	-1.3	-0.1
COc1cc(CCCN2CCNCC2c2ccccc2)cc(OC)c1OC (centres undefined)	-0.5	-5.7	·	-3.2	·	·
COc1ccc(Cl)cc1NC(=S)NC(=O)c1ccc2c(c1)OCO2	-6.1	-5.0	-1.8	-2.5	-7.0	0.1
Oc1ccc(/C=N/N2CCN(Cc3ccccc3)CC2)cc1	·	·	-1.0	·	4.3	17.6*
CC(=O)Oc1c(/C=C(\C#N)C(N)=O)[nH]c2ccccc12	-12.2	86.6*	-17.3	96.4*	-5.4	-2.0
Oc1ccc(-c2cc(-c3ccc(O)cc3)nc(-c3ccccc3)n2)cc1	-5.5	99.9*	0.4	97.3*	-0.7	1.8
O=S(=O)(Nc1ccc(O)cc1)c1cccc2cccnc12	·	12.2	-1.1	2.6	2.7	10.6*
SMILES	Mtb hypoxia rep	ugtP null kill	Mtb BioA inh	RN4220 kill	Yp Topo-I inh	TcdB GH inh
COc1ccc(C(C)=N/N=C2/NC(=O)CC(C(=O)O)S2)cc1F (centres undefined)	0.2	5.0	·	1.7	·	·
O=c1[nH]c(-c2ccc(Cl)cc2)cs1	-0.5	0.6	·	5.1	6.6	1.1
COc1cccc(-c2sc3ccc(OC)cc3c2-c2ccc(OCCN3CCCC3)cc2)c1	·	90.4*	-1.8	95.3*	-21.4	·
CCOC1OC(C(=O)NCc2nc3ccccc3[nH]2)=CC(c2ccc(C(F)(F)F)cc2)C1CCCO (centres undefined)	-8.0	-6.4	·	1.7	·	·
Cc1c(CCCC(=O)O)sc(N)c1C(=O)c1cccc(C(F)(F)F)c1	13.2	-7.9	-0.4	10.5	-8.4	10.8*
Cc1ccc(-c2cc(C(F)F)nc(N3CCC(C)CC3)n2)cc1	0.3	91.4*	0.5	-5.0	2.8	·
O=C(NCCc1cccc(Cl)c1)c1ccc(Cl)c([N+](=O)[O-])c1	5.9	-7.7	·	1.5	-1.1	10.6*
CCOC(=O)C(C#N)=NNc1ccc(S(=O)(=O)Nc2nc(C)cc(C)n2)cc1	17.6	-1.0	·	6.4	·	·
O=C1N=c2ccccc2=C1c1sc(=S)n(-c2ccc(O)cc2)c1O	15.3	-4.0	-1.2	8.2	-31.9	1.6
Cc1ccc(C)c2c1[nH]c1ccc([N+](=O)[O-])cc12	13.8	83.9*	-3.8	80.0	-33.7	·
CCC1CCCCN1S(=O)(=O)c1ccc(C(=O)Nc2nnc(-c3cccs3)o2)cc1 (centres undefined)	7.2	99.2*	0.6	94.5*	8.4	·
O=C(CC1C(=O)NCCN1Cc1ccccc1C(F)(F)F)NCCN1CCOCC1 (centres undefined)	7.0	8.2	-3.1	1.8	1.1	-0.2
COc1ccc(N2CCN(C(=O)c3ccc(CS(=O)Cc4ccc(Cl)cc4)o3)CC2)cc1 (centres undefined)	1.3	99.3*	1.7	-8.0	28.4	-1.0
COc1ccc(CC(=O)C2C(=O)N(C)c3ccccc32)cc1OC (centres undefined)	·	·	·	·	5.6	10.6*
COc1cccc(-c2sc3ccc(OC)cc3c2-c2ccc(OC)cc2F)c1	1.9	90.0*	5.2	-0.6	-0.1	-0.2
N#CCCN1CCN(CCC#N)CC1	6.5	1.2	-0.2	3.1	-1.1	·
COc1ccc(-c2cc(C3CCN(c4cc(Cl)nc(N)n4)CC3)[nH]n2)cc1	0.6	94.9*	2.8	-7.0	36.8	·
C=CCn1c(=O)c(C(=O)Nc2ccc(C)cn2)c(O)c2ccccc21	8.7	100.5*	-1.5	96.2*	-0.2	1.1
Cc1nn(-c2ccc(N3CCOCC3)nn2)c(C)c1CCC(=O)N1CCN(C)CC1	75.2*	3.0	-0.1	2.9	5.6	-0.1
CCCC12CN3CCN(CC(C3)C1=NNC(=O)c1ccc(C(C)(C)C)cc1)C2	8.6	1.0	·	3.4	·	·
CC=C(C)C(=O)NC(C)CN1C2=NCC(C(C)C)N2CC1Cc1ccc(OC)cc1 (centres undefined)	-2.8	-6.8	·	8.3	·	·
O=c1[nH]c(-c2ccccn2)nc2sc(-c3ccccc3)cc12	5.9	99.8*	·	99.6*	-9.6	0.9
O=C(Nc1ccncc1)c1ccc(-c2ccccc2)cc1	17.4	2.2	·	6.8	9.3	10.7*
Cc1ccc(S(=O)(=O)NN2C(=O)/C(=C\c3ccc(Cl)cc3)SC2=S)cc1	6.3	76.1	-0.6	83.0	5.7	1.9
Cn1c(=O)c2c(nc(SCc3ccccc3)n2Cc2ccc(Cl)cc2)n(C)c1=O	·	13.3	-3.3	2.4	-11.6	·
N#CC1=C(N)OC2=C(CN(Cc3ccccc3)CC2=Cc2cccnc2)C1c1cccnc1 (centres undefined)	·	1.0	·	4.5	·	·
CC1CN(C(C)CO)C(=O)c2cccc(NC(=O)Nc3ccc(C(F)(F)F)cc3)c2OC1CN(C)S(=O)(=O)c1cn(C)cn1 (centres undefined)	9.6	-10.8	·	2.0	·	·
COc1ccc(NC(=O)CSc2nncs2)cc1S(N)(=O)=O	10.8	4.5	·	6.5	-5.2	0.5
